Assay results reported in PubChem BioAssay (EPA / NIEHS).
Active and inactive are the calls of the source. Rule for the calls: active = hit-call score of the fitted dose curve at least 0.9, where 1 is the maximum; inactive = score below 0.9.

Read-out: Interleukin-1 alpha (IL1a), IL1A (gene 3552)
Test: BSK_KF3CT_IL1a: BioMAP Diversity Plus: KF3CT Assay for Interleukin-1 alpha (IL1a) Biomarker Activity (AID 2283070)
Settings: primary human keratinocytes with fibroblasts; actives raise or lower the signal
Method: BSK_KF3CT is a cell-based, multiplexed-readout assay that uses keratinocytes and foreskin fibroblasts, a human skin primary cell co-culture, with measurements taken at 24 hours after chemical dosing in a 96-well plate.BSK_KF3CT_IL1a is an assay component measured in the BSK_KF3CT assay. It measures IL-1a antibody related to regulation of gene expression using ELISA technology.Data from the assay component BSK_KF3CT_IL1a was analyzed into 1 assay endpoint. This assay endpoint, BSK_KF3CT_IL1a, was analyzed with bidirectional fitting relative to DMSO as the negative control and baseline of activity. Using a type of binding reporter, gain or loss-of-signal activity can be used to understand changes in the signaling as they relate to the gene IL1A. Furthermore, this assay endpoint can be referred to as a primary readout, because this assay has produced multiple assay endpoints where this one serves a signaling function. To generalize the intended target to other relatable targets, this assay endpoint is annotated to the cytokine intended target family, where the subfamily is interleukins.
The levels of cell surface (or secreted, indicated by the prefix "s") biomarker endpoints were measured by ELISA. Overt cytotoxicity to cells in confluent adherent cultures (all systems other than the BT system) was assessed by measuring total protein levels using sulforhodamine B (SRB) staining in parallel cultures at the time of biomarker measurements, indicated as SRB endpoints. For proliferation assays for adherent cell types, individual cell types are cultured at sub-confluence and relative cell numbers quantified by SRB staining at time points optimized for each system (48 h: 3C and CASM3C systems; 72 h: BT and HDF3CGF systems; 96 h: SAg system). SRB was performed by staining cells with 0.1% SRB after fixation with 10% TCA and reading wells at 560 nm.Viability and proliferation of PBMC (T cells) was quantified by Alamar Blue reduction for the SAg and BT systems. For PBMC viability (referred to as PBMC Cytotoxicity within the assay endpoint names), cells were plated (75,000/well in a 96-well plate) and then chemical samples added for 1 h before addition of activators, SEB and TSST-1 (20 ng/mL final concentration each). Cells were incubated for 90 h. Then, Alamar Blue (20 uL/well) (Invitrogen, Cat DAL1100) was added for 6 h, and the plates were read with a fluorescence microplate reader at 546/580 nm (excitation/emission). For PBMC proliferation, cells were plated and activated as above but incubated for only 16 h prior to addition of Alamar Blue. Plates were read after 6 h.

Row | SMILES | outcome | AC50
1 | Cc1cc(Cc2ccc(N)c(C)c2)ccc1N | inactive | 
2 | CO[C@@H]1COCC[C@@H]1N[C@@H]1CC[C@@](C(=O)N2CCc3ncc(C(F)(F)F)cc3C2)(C(C)C)C1 | inactive | 
3 | O=C1NC(=O)C(c2ccccc2)(c2ccccc2)N1 | inactive | 
4 | CC(=O)CC(c1ccccc1)c1c(O)c2ccccc2oc1=O (stereo not given) | inactive | 
5 | CN(C)C(=O)NC1(c2ccccc2)CCN(CC[C@@]2(c3ccc(F)c(F)c3)CN(C(=O)c3ccccc3)CCO2)CC1 | inactive | 
6 | c1ccc2occc2c1 | inactive | 
7 | C/C=C/c1ccc(OC)cc1 | inactive | 
8 | CS(=O)(=O)c1ccc([C@@H](C[C@H]2CCC(=O)C2)C(=O)Nc2cnccn2)cc1Cl | inactive | 
9 | C=CCCCCCCCCCCCC | inactive | 
10 | COc1ccc(OC(F)(F)F)cc1CN[C@H]1CCCN[C@H]1c1ccccc1 | inactive | 
11 | Oc1ccc(O)cc1 | inactive | 
12 | CC(C)COC(=O)CCCCC(=O)OCC(C)C | inactive | 
13 | O=C1OC(c2ccc(O)cc2)(c2ccc(O)cc2)c2ccccc21 |  | 28.8 µM (active)
14 | N[C@@H](Cc1c[nH]c2ccccc12)C(=O)O | inactive | 
15 | O=C1O[C@H]([C@H](O)CO)C(O)=C1O | inactive | 
16 | CC(N)=O | inactive | 
17 | CCOCCOCCO | inactive | 
18 | CC(=O)[C@@]1(O)CC[C@H]2[C@@H]3CCC4=CC(=O)CC[C@]4(C)[C@H]3CC[C@@]21C | inactive | 
19 | Cc1ccc(-c2cc(C(F)(F)F)nn2-c2ccc(S(N)(=O)=O)cc2)cc1 | inactive | 
20 | O=C(Oc1ccccc1)c1cccc(C(=O)Oc2ccccc2)c1 | inactive | 

Row | SMILES | outcome | AC50
21 | CSc1ccc(Oc2ccc(S(N)(=O)=O)cc2CN(C)C)cc1C | inactive | 
22 | CCCCCCC(CCCCCCCCCCC(=O)OCC(COC(C)=O)OC(C)=O)OC(C)=O (stereo not given) | inactive | 
23 | O=C(O)CC(O)(CC(=O)O)C(=O)O | inactive | 
24 | O=C1CCCCC1 | inactive | 
25 | CC(C)(O)c1ccc(CNC(=O)c2cccnc2Oc2ccc(F)cc2)cc1 | inactive | 
26 | OCC(O)CO | inactive | 
27 | C=CCc1ccc(OC)c(OC)c1 | inactive | 
28 | CC(C)NCC(O)c1ccc(O)c(O)c1 (stereo not given) | inactive | 
29 | O=C(O)c1[nH]n(-c2ccc(S(=O)(=O)O)cc2)c(=O)c1N=Nc1ccc(S(=O)(=O)O)cc1 | inactive | 
30 | COc1ccc(C(=O)Nc2nc3ccccc3c(NCc3ccccc3)c2C#N)cc1 | inactive | 
31 | Cc1c(C)c2c(c(C)c1O)CCC(C)(COc1ccc(CC3SC(=O)NC3=O)cc1)O2 (stereo not given) |  | 29.5 µM (active)
32 | CC(C)(C)c1ccccc1 | inactive | 
33 | CN(C)CCCN(C)CCCN(C)C | inactive | 
34 | CC(=O)OC1CC(C)OC(C)O1 (stereo not given) | inactive | 
35 | NCCOCCOCCN | inactive | 
36 | NC1CCCCC1 | inactive | 
37 | Cc1occc(=O)c1O | inactive | 
38 | CC(C)OC(=O)C(C)(C)Oc1ccc(C(=O)c2ccc(Cl)cc2)cc1 | inactive | 
39 | CCCCCCCCCC[N+](C)(C)[O-] | inactive | 
40 | CCCC[C@H]1CN(CC2CCOCC2)C(=O)OC12CCN(C1(C)CCN(C(=O)c3c(C)ncnc3C)CC1)CC2 | inactive | 
